A short description of assay [1]: Cell Viability - BJ (AID 421; calls by dose curve;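 further: potency means the concentration at half of the fitted maximal effect; cells exposed to compound for 40 hours at 37 °C before readout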). The note with it: BJ fibroblast viability, qHTS. In outline: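 Cytotoxicity in human BJ foreskin fibroblasts is scored as loss of cellular ATP after a 40-hour exposure, measured by luciferase luminescence. Controls are DMSO and 100 uM tamoxifen.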
A general note: Quantitative high-throughput screening tests each substance at several concentrations.

A short description of assay [2]: Cell Viability - Jurkat (AID 426;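 active means dose-dependent loss of cell ATP signal giving a full or clear fitted curve, ranked by lower potency value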; further: potency means the concentration at half of the fitted maximal effect). The following applies: qHTS. The method, boiled down: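 Seed 5000 Jurkat E6-1 cells/well; add compound; incubate 40 hr at 37 °C; add CellTiter-Glo; wait 20 min at room temperature; read luminescence. Fit concentration-response with Hill equation for AC50.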
The nature of assay [3]: Cell Viability - Hek293 (AID 427;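 active means compounds whose dose-response curve shows a full or clear partial loss of cell viability, called from curve shape rather than a numeric limit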;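 further: potency means the concentration at half of the fitted maximal effect; cells exposed to compound for 40 hours at 37 °C before reading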). The note with it: qHTS. The method, boiled down: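 qHTS, human embryonic kidney (adenovirus-transformed) cells; 40 hr cpd, 37 °C; CellTiter-Glo ATP luminescence. Norm: DMSO = 0, 100 uM tamoxifen = 100% inhibition. Hill-fit AC50.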
Assay [4] can be described thus: Cell Viability - HepG2 (AID 433; calls by dose curve;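 further: potency means the concentration at half of the fitted maximal effect; potency for ATP loss meaning cytotoxicity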). The following applies: qHTS. In outline: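 HepG2 cells, 1500 per well, treated 40 hr at 37 °C in complete medium; viability from intracellular ATP by CellTiter-Glo luminescence. Normalized to DMSO and 100 uM tamoxifen; AC50 from Hill fit of qHTS concentration-response.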
Assay [5] can be described thus: Cell Viability - MRC5 (AID 434; calls by dose curve;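 further: potency means the concentration at half of the fitted maximal effect; potency reflects cytotoxicity seen as loss of intracellular ATP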). The note with it: MRC5 lung fibroblast viability, qHTS. In outline: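 MRC5 normal human lung fibroblasts, 1500 cells/well, exposed to compound for 40 hr at 37 C. Cellular ATP was read by CellTiter-Glo luminescence; data normalized to DMSO and 100 uM tamoxifen, with AC50 from Hill fits.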
Assay [6] in a line: Cell Viability - SK-N-SH (AID 435; calls by dose curve;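 further: potency means the concentration at half of the fitted maximal effect; compound exposure lasted 40 h at 37 °C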). The following applies: SK-N-SH neuroblastoma cell viability qHTS. The method, boiled down:
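SK-N-SH neuroblastoma cells (1500/well) treated 40 h at 37 °C in complete medium; viability read as cellular ATP by CellTiter-Glo luminescence. Normalized to DMSO and 100 uM tamoxifen; AC50 from Hill fits of qHTS concentration-response.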

For assay [7], the target named is Mitogen-activated protein kinase 10 (Mus musculus) (UniProt Q61831). The assay can be described thus: JNK3 AlphaScreen Assay (AID 530; active means well fitted curve in either direction with a large enough effect, not every such curve was filed as active;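 further: kinase came from lysate of stimulated human HepG2 cells; signal reports phosphorylation of biotinylated GST-cJun 1-79 at Ser73 with 10 µM ATP; on the % scale 0 is the no-effect control and ±100 the full control effect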). The following applies: JNK3 lysate, c-Jun phosphorylation; series mostly up to 57.1 µM. In outline:
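qHTS format: compounds tested as titrations against IL-1beta/TNF-alpha-activated HepG2 lysate JNK3 with biotin-GST-cJun substrate and 10 uM ATP at room temperature. Loss of anti-phospho-cJun AlphaScreen signal indicates inhibition.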
For orientation: Bead proximity is the source of the signal in Alpha formats.

Assay [8] can be described thus: Cell Viability - N2a (AID 540).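 Further: plate controls were DMSO alone for no effect and tamoxifen control for full effect; nearly all actives have a fitted effect of over 45% in size.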 The following applies: N2a mouse neuroblastoma cell viability; activity change, negative = cytotoxicity: at 92.2 µM (top of the series). In outline: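 First, 1500 N2a cells per well incubate 5 hr at 37 °C; next, compounds are added and incubated 40 hr at 37 °C; finally CellTiter-Glo is added and luminescence read after 20 min, with AC50 derived by Hill modeling.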

A short description of assay [9]: Cell Viability - NIH 3T3 (AID 541).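 Further: plate controls were DMSO alone for no effect and tamoxifen positive control for full effect; nearly all actives have a fitted effect of over 25% in size.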 The following applies: NIH 3T3 cell viability, qHTS; activity change, negative = cytotoxicity: at 92.2 µM (top of the series). The method, boiled down:
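AC50 values reflect concentration-dependent loss of intracellular ATP in NIH 3T3 cells after 40 hr treatment in complete culture medium, quantified by luciferase-based luminescence.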

Assay [10] is described as follows: Cell Viability - HUV-EC-C (AID 542). Further: on the % scale 0 is the no-effect control and ±100 the full control effect; nearly all actives have a fitted effect of over 35% in size. The note with it: HUV-EC-C endothelial cell viability, qHTS; series mostly up to 92.2 µM. In outline:
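Decrease in cellular ATP, quantified by luciferase luminescence, reflects toxicity in normal human vascular endothelial HUV-EC-C cells given compound for 40 hr in complete culture medium. Values are AC50s from concentration-response curves.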

A short description of assay [11]: Cell Viability - SH-SY5Y (AID 544). Further: nearly all actives have a fitted effect of over 55% in size. Further: potency means the concentration at half of the fitted maximal effect. The following applies: SH-SY5Y neuroblastoma cell viability; viability change, negative = cytotoxic: at 92.2 µM (top of the series). In outline: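 Cytotoxicity is scored as a concentration-dependent fall in intracellular ATP in human SH-SY5Y cells treated 40 hr in complete culture medium. Potency is expressed as AC50 from a Hill equation fit.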

Assay [12] can be described thus: Cell Viability - Renal Proximal Tubule (AID 545). Further: nearly all actives have a fitted effect of over 40% in size. The note with it: renal proximal tubule cells viability, primary cells of rat origin; series mostly up to 91.7 µM. The method, boiled down: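 Rat renal proximal tubule primary cells, 1000/well, exposed to compounds for 40 hr at 37 °C in complete medium; cellular ATP read by CellTiter-Glo luminescence. AC50 from concentration-response fitted with standard Hill equation.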

The nature of assay [13]: Cell Viability - Mesenchymal (AID 546).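 Further: cells exposed to compound for 40 hours before reading.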 The following applies: mesenchymal cells viability, qHTS; series mostly up to 91.7 µM. The method, boiled down: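 Human kidney mesenchymal cells from normal renal glomeruli, 1000 cells/well, rested 5 hr at 37 °C, then treated 40 hr at 37 °C in complete medium. Cellular ATP read by CellTiter-Glo luminescence; AC50 from Hill-equation fits.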

Assay [14] is described as follows: Cellular Toxicity (caspase-3) HepG2 (AID 654).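 Further: cells exposed to compound for 16 hours before reading; 0% = DMSO alone and 100% = caspase signal from 100 µM tamoxifen.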 The note with it: HepG2 caspase-3 activation, luminescence; series mostly up to 92.2 µM. The method, boiled down:
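qHTS, HepG2, 1500 cells/well, complete medium; cpd 16 h 37 °C; Caspase-Glo 3/7, 20 min RT; lum. Norm: DMSO vs 100 uM tamoxifen; AC50 Hill fit.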

The nature of assay [15]: Cellular Toxicity (caspase-3) Jurkat (AID 655).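 Further: cells exposed to compound for 16 h at 37 °C before reading.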 The following applies: Jurkat caspase-3 activation, luminescence; caspase-3 activation: at 92.2 µM (top of the series), DMSO = 0%, tamoxifen = 100%. The method, boiled down: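 Jurkat cells (5000/well) in complete medium exposed 16 h at 37 C; caspase-3/7 activity read by Caspase-Glo luminescence after 20 min at room temperature. Normalized to DMSO and 100 uM tamoxifen; AC50 from Hill fits.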

A short description of assay [16]: Cellular Toxicity (caspase-3) HUV-EC-C (AID 656). The following applies: HUV-EC-C cells, caspase-3 activation (apoptosis), vehicle = 0, 100 µM tamoxifen = 100%; series mostly up to 92.2 µM. The method, boiled down: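 HUV-EC-C cells (1000/well) in complete medium, compound-treated 16 h at 37 °C; caspase-3/7 activity read by Caspase-Glo 3/7 luminescence. Normalized to DMSO (basal) and 100 uM tamoxifen (100%); AC50 from Hill-equation concentration-response fits.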

The nature of assay [17]: Cellular Toxicity (caspase-3) SHSY5Y (AID 657). The following applies: SH-SY5Y caspase-3 activation, DMSO zero, 10 µM staurosporine = 100%; series mostly up to 91.7 µM. The method, boiled down:
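SH-SY5Y human neuroblastoma cells, 1500/well, exposed to compound for 16 hours at 37 °C in complete medium. Caspase-3/7 activity read by Caspase-Glo luminescence after 1 hr at room temperature, normalized to DMSO and 10 uM staurosporine; AC50 from Hill fit.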

Assay [18] in a line: Cellular Toxicity (caspase-3) BJ (AID 658). The following applies: BJ fibroblasts, luminescence, normalized: DMSO 0%, staurosporine 100%; series mostly up to 91.7 µM. In outline: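 BJ human foreskin fibroblasts, 1000 cells/well, treated 16 hours at 37 °C in complete medium; caspase 3/7 activity by Caspase-Glo luminescence after 1 hr at room temperature. Normalized to DMSO and 10 uM staurosporine; AC50 from Hill fits.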

A short description of assay [19]: Cellular Toxicity (caspase-3) MRC-5 (AID 659). The following applies: MRC-5 cells, luminescence, normalized: DMSO 0%, 10 µM staurosporine 100%; series mostly up to 91.7 µM. The method, boiled down:
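MRC-5 human normal lung fibroblasts, 1500 cells/well, treated 16 h at 37 °C in complete medium. Caspase 3/7 measured by Caspase-Glo luminescence after 1 h at room temperature. Normalized to DMSO and 10 uM staurosporine; AC50 from Hill fit.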

Assay [20] can be described thus: Cell Viability - H-4-II-E (AID 543). Further: on the % scale 0 is the no-effect control and ±100 the full control effect; nearly all actives have a fitted effect of over 35% in size. The note with it: H-4-II-E rat hepatoma viability; series mostly up to 92.2 µM. In outline: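 Here, cytotoxicity is measured in the rat hepatoma line H-4-II-E as loss of intracellular ATP after 40 hr compound treatment, detected by luciferase luminescence.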

Unmarked numbers belong to inactive results. Inconclusive results are not listed. Activity calls are given as the source filed them. Unless noted, the call rests on the fitted dose curve; in most records, active means well fitted curve in the direction sought with a large enough effect; inconclusive means small, poorly fitted or top-dose-only effect, or another doubt; inactive means no such curve, though single readings can be large; an effect the other way counts as inactive or inconclusive.

In the case of `O=C(O)CN(CC(=O)O)CC(=O)O`, the Potency in assay [1], in assay [2], in assay [3], in [4], in assay [5] and in assay [6] was above 92 µM in each case. For the same molecule, the molecule was classed as inactive in [7], in assay [16], in assay [17], in [18] and in assay [19]. Moreover, in assay [8], the activity change, negative = cytotoxicity was -5.01%. Also, the Potency entry in assay [9], in assay [10], in assay [11], in assay [12], in assay [13] and in [14] was “inactive” in each case. Further, the caspase-3 activation in [15] was 1.43%.

Consider `CCN(Cc1ccccc1)c1ccccc1`, for which the Potency in assay [1], in assay [2], in assay [3], in assay [4], in assay [5] and in assay [6] was above 92 µM each time. The molecule was classed as inactive in [7], in [16], in [17], in [18] and in [19]. Further, the activity change, negative = cytotoxicity in [8] is 15.1%. For the same molecule, the Potency entry in [9], in assay [10], in assay [20], in assay [12], in assay [13] and in assay [14] was “inactive” each time.

Regarding `CC(=O)OCc1ccco1`, the Potency in [1], in assay [2], in assay [3], in assay [4], in assay [5] and in [6] was above 92 µM in each case. For the same molecule, the Potency in [11] was 31.6 µM (active). Also, the molecule was classed as inactive in assay [7], in assay [16], in assay [17], in assay [18] and in assay [19]. In addition, the activity change, negative = cytotoxicity in [8] was -7.42%. In addition, the Potency result in assay [9], in [10], in assay [12], in [13] and in [14] was “inactive” each time. Moreover, in [15], the caspase-3 activation is 13.6%.

As for `Cc1cccc(C)c1O`, the Potency in assay [1], in assay [2], in assay [3], in [4], in [5] and in [6] was above 92 µM each time. The result in [7], in [16], in assay [17], in assay [18] and in assay [19] was inactive. Also, in assay [8], the activity change, negative = cytotoxicity was -7.98%. For the same molecule, the Potency entry in assay [9], in assay [10], in assay [11], in assay [12], in [13] and in assay [14] was “inactive” throughout. The caspase-3 activation in [15] was -0.87%.

Consider `c1ccc2c(c1)Oc1ccccc1S2`, for which the Potency in assay [1], in [2], in [3], in assay [4], in assay [5] and in assay [6] was above 92 µM in each case. Further, the call in [7], in assay [16], in assay [17], in [18] and in [19] was inactive. In addition, in [8], the activity change, negative = cytotoxicity is -9.06%. Besides, the Potency result in [9], in assay [10], in assay [11], in assay [12], in assay [13] and in [14] was “inactive” throughout. The caspase-3 activation in [15] was -0.252%.

Consider `Cc1cc(C(=O)O)ccc1[N+](=O)[O-]`, for which the Potency in assay [1], in [2], in [3], in assay [4], in assay [5] and in [6] was above 92 µM in each case. Further, the molecule was called inactive in [7], in assay [16], in assay [17], in assay [18] and in [19]. Also, the activity change, negative = cytotoxicity in [8] is 4.23%. Also, the Potency entry in assay [9], in assay [10], in assay [20], in assay [12], in assay [13] and in assay [14] was “inactive” each time.

For the origin of these results see PubChem BioAssay (NCATS).
